Source: PubChem (several laboratories)
ERb SRC1 inh: ER-beta (human) coactivator binding inhibition. AID 633. actives 1.3% (n = 86,000). TR-FRET ER-beta LBD / SRC1-Cy5 peptide binding; receptor agonist-loaded with 1 µM estradiol. inhibition, % at 25.6 µM. Q92731;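 active = compounds whose percent inhibition of the receptor-coactivator binding signal exceeds about 50% in the single-dose screen, limit read from the data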;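 note: 0% = receptor plus peptide wells without compound and 100% = peptide-only wells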
Target sequence (Q92731 whole entry, looked up, the tested form may be a part): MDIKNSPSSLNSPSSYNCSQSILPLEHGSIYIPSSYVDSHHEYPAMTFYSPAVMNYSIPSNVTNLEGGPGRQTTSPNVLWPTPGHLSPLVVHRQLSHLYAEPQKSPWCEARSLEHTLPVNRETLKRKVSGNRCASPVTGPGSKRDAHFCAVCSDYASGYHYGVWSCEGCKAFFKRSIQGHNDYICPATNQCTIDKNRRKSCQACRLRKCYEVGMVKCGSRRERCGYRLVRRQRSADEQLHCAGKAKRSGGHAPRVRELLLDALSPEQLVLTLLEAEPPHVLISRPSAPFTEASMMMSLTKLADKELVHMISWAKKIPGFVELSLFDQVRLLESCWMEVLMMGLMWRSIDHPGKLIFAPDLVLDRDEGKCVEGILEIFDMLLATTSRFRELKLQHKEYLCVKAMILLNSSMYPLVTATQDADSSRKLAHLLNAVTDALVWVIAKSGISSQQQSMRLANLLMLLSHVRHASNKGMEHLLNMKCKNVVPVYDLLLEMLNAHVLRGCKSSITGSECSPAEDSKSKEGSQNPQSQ
Smad3 FoxH1 inh: inhibitors of human Smad3 transcription factor binding. P84022. TR-FRET Smad3/Dy647-FoxH1 peptide binding, europium anti-His. inhibition, % at 25 µM. actives 0.29% (n = 88,000);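 active = compounds that reduce the energy-transfer binding signal between the protein and its labelled peptide by more than half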;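 note: 0% = Smad3 plus labelled peptide maximal FRET and 100% = peptide-only background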
ERa coact pot: enhances coactivator binding to human estrogen receptor alpha | P03372 | TR-FRET ERalpha-LBD/SRC-Cy5 coactivator binding, 2 h; 100 = basal binding, no effect | coactivator binding (% of control), % at 25.6 µM | actives 1.3% (n = 86,000); in the data active = activity above about 200%;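 note: binding measured in presence of low estradiol as agonist stimulus; 0% = peptide alone without receptor and 100% = receptor with peptide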
ERa SRC1 inh: ER-alpha (human) coactivator binding inhibition; P03372; actives 1.7% (n = 86,000); inhibition, % at 25.6 µM; TR-FRET ER-alpha LBD / SRC-1 peptide, estradiol-bound; in the data active = inhibition above about 50%;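 note: 0% = receptor plus peptide control and 100% = peptide only without receptor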
Calb biofilm kill: kills Candida albicans biofilms; C. albicans biofilm + clotrimazole, Alamar Blue; actives 0.14% (n = 85,000); AID 834; inhibition, % at 6 µM;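 active = inhibition above 20%; inactive = inhibition below 20%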;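 note: preformed 24 hr biofilms exposed to compound for 48 hr; 0% = biofilm without compound and 100% = blank killed by clotrimazole plus chlorhexidine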
Active calls of the source: *; x = not tested or not shown; + = active, no number; [ ] = dose if it differs, or a comment. Most compounds without a hit are left out; they make up all but 3.6% or so of the library.

SMILES	ERb SRC1 inh	Smad3 FoxH1 inh	ERa coact pot	ERa SRC1 inh	Calb biofilm kill
CN(C)CCCN1C(=O)C(O)=C(C(=O)c2cccs2)C1c1ccccn1 (centres undefined)	6.5	4.5	94.6	1.4	8.4
COc1ccc(C2N=C(c3ccccc3)C(C)(C)N2O)cc1OC (centres undefined)	0.9	-2.5	135.7	1.4	4.2
COCCN(CC(=O)NCc1ccc(OC)cc1)C(=O)CCC(=O)Nc1nccs1	-3.1	11.7	110.5	-19.5	2.2
CC12CCC(C(=O)NCc3ccc4c(c3)OCO4)(C(=O)C1=O)C2(C)C (centres undefined)	11.2	-3.2	98.5	-6.2	12.8
COc1nc(Cl)nc(Cl)c1Cl (tested in a mixture with another compound)	x	83.3*	x	x	x
Cn1nc(Oc2nc(N3CCOCC3)nc(N3CCOCC3)n2)ccc1=O	-8.8	25.2	107.1	-8.4	1.6
COc1ccc2cc(CN(CC3CCCO3)S(=O)(=O)c3ccccc3)c(=O)[nH]c2c1 (centres undefined)	-0.7	-10.7	101.4	-2.5	5.0
CN(C)c1ccc(P(=O)(OCc2ccccc2)C(O)c2cccnc2)cc1 (centres undefined)	4.6	-0.6	115.3	19.3	6.8
O=C(C1=COCCO1)N1CCN(S(=O)(=O)c2cccc(Cl)c2Cl)CC1	59.8*[fluorescence artefact?]	-14.2	107.2	-9.1	0.0
O=C(NCCCn1ccnc1)C(Cc1ccccc1)N1C(=O)c2ccccc2C1=O (centres undefined)	-9.5	-8.0	99.0	-6.4	1.0
COc1ccc(-c2noc(CSc3nnc(Cc4ccccc4)n3-c3cccc(C)c3)n2)cc1OC	-1.1	3.7	+[fluorescence artefact?]	2.2	5.2
Cc1ccc(CNC(=O)c2cc3c(C)nc4ccccc4c3o2)cc1	31.8	-1.2	170.8	56.7*[fluorescence artefact?]	5.9
COC(=O)COc1ccc(S(=O)(=O)Nc2ccc3c(c2)OCO3)cc1Cl	8.2	4.8	100.7	5.8	4.7
Cc1ccc(NC(=O)CSc2nnc(Cn3c(=O)sc4ccccc43)n2C)cc1	-7.7	0.2	115.5	-10.6	13.4
COC(=O)c1ccc(S(=O)(=O)N(Cc2cc3cc4c(cc3[nH]c2=O)OCO4)C2CCCCC2)cc1	-3.9	-18.9	306.1*	4.1	4.7
Cc1cc(C)cc(-n2nnnc2SCC(=O)Nc2cccc(NC(=O)c3ccco3)c2)c1	-22.2	11.0	108.5	-21.8	9.7
Cc1cc(C)cc(NC(=O)N2CCC(c3nc4ccccc4o3)CC2)c1	-2.4	8.0	680.4*[fluorescence artefact?]	3.3	2.4
C=CCn1c(=O)[nH]c2cc(C(=O)N3CCN(c4ccc(C(C)=O)cc4)CC3)ccc2c1=O	36.5	-7.1	105.7	67.7*	3.9
O=C(Cc1ccccc1)Nc1ccccc1C(=O)O	-3.0	-12.3	104.6	21.4	4.4
Cc1cc(OC(=O)c2ccco2)c2c(C)cc(=O)oc2c1	5.2	20.4	272.4*	5.5	7.2
Cc1cc(C(=O)Nc2sc3c(c2C#N)CCC3)no1	63.9*	11.2	40.5	53.1*[fluorescence artefact?]	3.4
O=c1c2c3nc4ccccc4nc3n(-c3ccc4c(c3)OCCO4)c2ncn1C1CCCC1	-0.6	-10.5	97.3	1.0	-1.3
Cc1ccc(NC(=O)c2cc(NC(=O)C3CC=CCC3C(=O)O)ccc2N2CCOCC2)cc1Cl (centres undefined)	-4.9	-0.5	96.2	-3.0	3.7
O=C(CSc1nnc(-c2ccc(OC(F)F)cc2)o1)NC(=O)NCc1ccco1	53.1*	6.4	112.4	67.5*	4.0
Cc1oc(-c2ccc(Cl)cc2)cc1-c1nn2c(-c3ccoc3C)nnc2s1	63.7*[fluorescence artefact?]	-27.3	58.6	78.9*	10.0
SMILES	ERb SRC1 inh	Smad3 FoxH1 inh	ERa coact pot	ERa SRC1 inh	Calb biofilm kill
O=C1CC(N2CCN(c3ccc(C(=O)c4ccc(F)cc4)cc3)CC2)C(=O)N1 (centres undefined)	5.2	11.0	220.7*	-3.8	6.2
Cc1cccc2cc(C#N)c(SCC(=O)Nc3ccccc3N3CCOCC3)nc12	12.7	7.3	295.1*[fluorescence artefact?]	19.6	8.2
CCCCSc1nc2c(cnn2-c2ccc(F)cc2)c(=O)[nH]1	32.0	1.1	209.4*[fluorescence artefact?]	27.8	2.2
Cc1snc2sc(C(=O)c3ccc(Br)cc3)c(N)c12	51.9*	8.6	139.5	71.0*	2.8
COc1ccc2cc(C(=O)NCc3ccco3)c(=O)oc2c1	-5.2	-2.7	107.6	-4.7	6.8
Cc1cc2nc3[nH]c4c(Cl)cc(Cl)cc4c3nc2cc1C	x	16.4	x	x	x
CN(CC(=O)Nn1cnnc1)S(=O)(=O)c1ccccc1	-3.6	8.5	130.8	4.5	1.9
CCOC(=O)CN(C(=O)CSc1nnc(CNc2ccc(C)cc2C)n1CC)c1ccccc1	0.9	3.2	96.9	-2.6	-8.2
CCC(C)NC(=O)CSc1ncccc1C(=O)O (centres undefined)	-8.5	-8.0	98.9	0.7	2.2
N=c1c(C(=O)NCc2ccc(F)cc2)cc2c(=O)n3ccccc3nc2n1Cc1cccnc1	21.6	7.7	64.6	71.4*	5.0
CCOC(=O)N1CCc2c(sc3c2C(=O)NC(c2ccc(-c4ccc(Cl)cc4)o2)N3)C1 (centres undefined)	55.6*[fluorescence artefact?]	-7.0	16.4	78.7*	3.8
CCCNC(=O)c1c(N)n(-c2ccc3c(c2)OCO3)c2nc3ccccc3nc12	9.0	-7.2	113.5	2.9	1.7
N#Cc1cc2c(nc1SCC(N)=O)CCCCC2	9.7	9.7	73.0	30.2	5.8
NC(=O)C1CCN(C(=O)Cn2cccc2C(=O)c2ccccc2)CC1	-5.3	0.8	97.3	-2.6	2.6
N#CC1=C(N)n2c(s/c(=C\c3ccco3)c2=O)=C(C#N)C1c1ccco1 (centres undefined)	66.7*[fluorescence artefact?]	5.1	36.3	75.5*[fluorescence artefact?]	11.8
CCN(CC)S(=O)(=O)c1ccc(C(=O)Nc2cc(C)cc(C)c2)cc1	-9.1	-3.1	107.4	-6.3	4.5
O=C1C2CC=C(Cl)CC2C(=O)N1CCN1CCOCC1 (centres undefined)	6.2	1.9	103.2	-1.1	6.3
COc1ccc(N2CCCn3c2nc2c3c(=O)n(CCc3ccccc3)c(=O)n2C)cc1	0.8	4.3	105.3	3.1	10.5
Cc1cccc(OCc2nnc(SCc3cc(=O)n4cc(Br)ccc4n3)o2)c1	16.7	-7.3	203.0*	-0.4	-0.4
COc1ccc2cc3cc(C(=O)Nc4ccc5c(c4)OCCO5)oc3nc2c1	37.7	-7.7	208.6*	70.9*[fluorescence artefact?]	7.5
COc1ccccc1CN1C(=O)c2ccncc2C1=O	71.2*[fluorescence artefact?]	5.6	98.4	-19.4	6.5
Cc1cccc(C)c1NC(=O)C1(N2CCN(C(=O)c3ccco3)CC2)CCCCC1	-0.5	1.5	121.0	-0.9	6.9
Cc1cccc(NC(=O)CSc2ncnc3c2oc2ccccc23)c1	58.2*[fluorescence artefact?]	41.8	394.6*[fluorescence artefact?]	50.2*[fluorescence artefact?]	-1.4
Cn1cnnc1SCC(=O)Nc1ccc2nc(SCc3cccc4ccccc34)sc2c1	-8.1	-2.1	87.6	-20.7	-3.4
COc1ccc(OC)c(-c2cc(C(=O)Nc3cc(C)on3)no2)c1	32.6	-13.9	245.2*[fluorescence artefact?]	34.5	7.8
Cn1ncc2c(NCCc3ccccc3)nc(Cl)nc21	x	-8.2	x	x	x
